For some of these results: Measured potencies and affinities stand elsewhere. Activity calls are given as the source filed them. Unless noted, no rule for the calls is given here.
Legend:
[1] = antimalarial activity against Dd2 strain (AID 2302;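 active = growth inhibition above 50% at the single 2 µM test dose, taken to imply half-maximal potency below 2 µM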;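 also: 0% = DMSO untreated growth and 100% = chloroquine plus artemisinin killed control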); conditions: P. falciparum Dd2 in RBCs, LDH growth readout, 72 h; at 2 µM; active compounds read high
[2] = human hepatoma cell viability loss – ATP luminescence, cytotoxicity control for P. falciparum antimalarial project, primary screen (AID 2303;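 active = inhibition above 50%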;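 also: 0% = DMSO wells and 100% = digitonin-killed cells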); conditions: HepG2 viability, 24-48 h, at 10 µM, active compounds read high
[3] = target: L-lactate dehydrogenase (Plasmodium falciparum (isolate CDC / Honduras)) (UniProt Q27743); assay: PfLDH activity inhibition – cell lysate, 3D7 strain, counter-screen for P. falciparum growth inhibition project (AID 2304);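 also: 0% = vehicle and 100% = reference inhibitor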; conditions: P. falciparum 3D7 crude extract, LDH APAD/NBT absorbance; at 2 µM; active compounds read high
Chain of L-lactate dehydrogenase (Plasmodium falciparum (isolate CDC / Honduras)) (Q27743 whole entry, looked up): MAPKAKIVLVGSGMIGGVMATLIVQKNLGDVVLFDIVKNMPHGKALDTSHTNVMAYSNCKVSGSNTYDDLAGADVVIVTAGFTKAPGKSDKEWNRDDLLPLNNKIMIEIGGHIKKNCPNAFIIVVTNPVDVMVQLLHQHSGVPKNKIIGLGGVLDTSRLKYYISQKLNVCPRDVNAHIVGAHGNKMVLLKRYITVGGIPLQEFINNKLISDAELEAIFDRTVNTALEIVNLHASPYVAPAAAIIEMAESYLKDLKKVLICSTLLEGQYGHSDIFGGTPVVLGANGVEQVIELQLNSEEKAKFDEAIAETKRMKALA

[4] = inhibition of 3D7 malaria parasite growth – strain 3D7 (AID 2306);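 also: 0% = DMSO wells and 100% = chloroquine plus artemisinin control wells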; conditions: P. falciparum 3D7 erythrocytic growth, LDH absorbance, 72 h; at 2 µM; active compounds read high
[5] = target: Calcium-dependent protein kinase 1 (Plasmodium falciparum (isolate 3D7)) (UniProt P62344); assay: PfCDPK1 kinase inhibitors, biochemical, TCAMS library (AID 1159585; cut-off not given, nearly all actives have IC50 up to about 0.98 µM;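 also: inhibitors leave more ATP so luminescence rises with inhibition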); conditions: recombinant PfCDPK1, Kinase-Glo ATP depletion luminescence
Chain of Calcium-dependent protein kinase 1 (Plasmodium falciparum (isolate 3D7)) (P62344 whole entry, looked up): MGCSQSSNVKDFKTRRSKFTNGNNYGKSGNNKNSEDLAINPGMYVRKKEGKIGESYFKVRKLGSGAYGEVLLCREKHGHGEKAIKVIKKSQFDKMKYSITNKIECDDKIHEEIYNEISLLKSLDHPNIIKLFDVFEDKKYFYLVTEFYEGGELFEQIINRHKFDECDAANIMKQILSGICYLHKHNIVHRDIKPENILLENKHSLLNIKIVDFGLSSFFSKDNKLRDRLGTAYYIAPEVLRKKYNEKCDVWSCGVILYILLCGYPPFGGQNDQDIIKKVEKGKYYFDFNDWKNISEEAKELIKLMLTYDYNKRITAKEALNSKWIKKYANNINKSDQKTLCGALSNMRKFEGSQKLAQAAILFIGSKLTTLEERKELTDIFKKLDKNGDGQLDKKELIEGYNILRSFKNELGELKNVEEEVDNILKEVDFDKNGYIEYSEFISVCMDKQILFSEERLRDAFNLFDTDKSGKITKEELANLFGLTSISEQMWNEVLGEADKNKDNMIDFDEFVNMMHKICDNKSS

[6] = target: Plasmodium falciparum protein kinase 6 (PK6, PF3D7_1337100) (UniProt Q8IDW1); assay: PfPK6 kinase inhibitors, biochemical, TCAMS library (AID 1159586); conditions: recombinant PfPK6, Kinase-Glo ATP depletion luminescence
Chain of Plasmodium falciparum protein kinase 6 (PK6, PF3D7_1337100) (Q8IDW1 1-305): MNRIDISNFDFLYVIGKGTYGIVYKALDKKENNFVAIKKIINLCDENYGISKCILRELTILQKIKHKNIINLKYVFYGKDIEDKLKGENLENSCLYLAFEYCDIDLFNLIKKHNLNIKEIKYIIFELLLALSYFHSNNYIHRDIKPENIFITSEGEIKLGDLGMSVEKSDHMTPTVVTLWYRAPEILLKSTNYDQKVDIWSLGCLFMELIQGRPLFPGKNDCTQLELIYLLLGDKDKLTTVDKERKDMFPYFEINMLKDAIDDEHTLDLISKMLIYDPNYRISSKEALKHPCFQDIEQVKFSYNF

[7] = target: Protein kinase 7 (PK7), Plasmodium falciparum 3D7 (PF3D7_0213400) (UniProt Q7YTF7); assay: inhibition of Plasmodium PK7 catalytic activity – biochemical, TCAMS antimalarial set, Kinase-Glo luminescence (AID 1159587); conditions: recombinant PfPK7, Kinase-Glo ATP depletion luminescence
Chain of Protein kinase 7 (PK7), Plasmodium falciparum 3D7 (PF3D7_0213400) (Q7YTF7 1-343): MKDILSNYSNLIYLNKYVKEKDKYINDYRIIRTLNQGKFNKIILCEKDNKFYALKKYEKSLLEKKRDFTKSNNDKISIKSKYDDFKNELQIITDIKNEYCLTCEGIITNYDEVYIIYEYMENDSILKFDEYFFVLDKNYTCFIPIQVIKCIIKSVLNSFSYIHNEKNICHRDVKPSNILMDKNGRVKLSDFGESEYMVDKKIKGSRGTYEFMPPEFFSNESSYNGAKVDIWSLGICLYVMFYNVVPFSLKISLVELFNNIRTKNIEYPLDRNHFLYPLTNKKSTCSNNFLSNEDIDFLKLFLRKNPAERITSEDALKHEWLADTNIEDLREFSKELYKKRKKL

[8] = target: Calcium-dependent protein kinase 4 (Plasmodium falciparum (isolate 3D7)) (UniProt Q8IBS5); assay: PfCDPK4 kinase inhibitors, biochemical, TCAMS library (AID 1159588; cut-off not given, nearly all actives have IC50 up to about 0.91 µM); conditions: recombinant PfCDPK4, Kinase-Glo ATP depletion luminescence
Chain of Calcium-dependent protein kinase 4 (Plasmodium falciparum (isolate 3D7)) (Q8IBS5 whole entry, looked up): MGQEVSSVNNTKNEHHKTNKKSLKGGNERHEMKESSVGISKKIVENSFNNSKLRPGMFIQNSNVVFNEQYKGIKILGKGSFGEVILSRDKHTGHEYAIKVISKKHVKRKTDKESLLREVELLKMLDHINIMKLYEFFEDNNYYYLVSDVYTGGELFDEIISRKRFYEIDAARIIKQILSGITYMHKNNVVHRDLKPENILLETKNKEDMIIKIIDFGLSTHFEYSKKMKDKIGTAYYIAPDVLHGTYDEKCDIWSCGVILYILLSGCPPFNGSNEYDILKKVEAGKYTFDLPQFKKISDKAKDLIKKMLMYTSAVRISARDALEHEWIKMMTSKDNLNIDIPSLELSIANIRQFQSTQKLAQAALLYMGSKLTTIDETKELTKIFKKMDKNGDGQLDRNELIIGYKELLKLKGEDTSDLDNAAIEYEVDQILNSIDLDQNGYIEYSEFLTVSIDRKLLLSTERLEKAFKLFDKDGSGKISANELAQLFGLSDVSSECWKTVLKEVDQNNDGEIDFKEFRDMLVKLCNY

O=C(Nc1ccc(CN2CCOCC2)cc1)c1ccc(-c2ccc(Cl)cc2)o1
active: growth inhibition [4] 98%
inactive: growth inhibition [1] 11% | inhibition [2] 22% | inhibition [3] -6% | outcome [5] | outcome [6] | outcome [7] | outcome [8]

CN1C(=CC(=O)NC(=O)c2ccccc2)C(C)(C)c2ccccc21
active: growth inhibition [1] 89% | growth inhibition [4] 93%
inactive: inhibition [2] -5% | inhibition [3] 4% | outcome [5] | outcome [6] | outcome [7] | outcome [8]

CC1(C)N=C(N)N=C(N)N1OCCCSc1ccccc1
active: growth inhibition [1] 94% | inhibition [2] 69% | growth inhibition [4] 93%
inactive: inhibition [3] 0% | outcome [5] | outcome [6] | outcome [7] | outcome [8]

Cn1cncc1-c1cc2c(Nc3ccc(OCc4ccccc4)cc3)ncnc2cn1
inactive: inhibition [2] -1% | inhibition [3] 4% | outcome [5] | outcome [6] | outcome [7] | outcome [8]
active: growth inhibition [1] 75% | growth inhibition [4] 99%

CCCCCCN1CCN(Cc2cccc(NC(=O)c3cc4ccccc4s3)c2)CC1
inactive: inhibition [2] 20% | inhibition [3] -1% | outcome [5] | outcome [6] | outcome [7] | outcome [8]
active: growth inhibition [1] 68% | growth inhibition [4] 93%

CCN(CCCN1CCCCC1)c1cc(C)nc(Nc2ccc(Br)cc2F)n1
inactive: growth inhibition [1] 24% | inhibition [2] 32% | inhibition [3] -6% | outcome [5] | outcome [6] | outcome [7] | outcome [8]
active: growth inhibition [4] 95%

CC(=O)Nc1ccc(OCCCN(Cc2ccccc2C(F)(F)F)c2ccc(C(F)(F)F)c(C#N)c2)c(Cl)c1
inactive: growth inhibition [1] 43% | inhibition [2] 5% | inhibition [3] 3% | outcome [5] | outcome [6] | outcome [7] | outcome [8]
active: growth inhibition [4] 85%

N#Cc1cccc(Nc2nccc(Nc3ccc(Oc4ccccc4)cc3)n2)c1
active: growth inhibition [4] 94%
inactive: growth inhibition [1] 17% | inhibition [2] 12% | inhibition [3] -6% | outcome [5] | outcome [6] | outcome [7] | outcome [8]

CC(C)N1CCN(C(CN2CCN(CCCOc3ccc4nonc4c3)CC2)c2ccc(F)cc2)CC1 (stereo not given)
active: growth inhibition [4] 97%
inactive: growth inhibition [1] 40% | inhibition [2] -3% | inhibition [3] -3% | outcome [5] | outcome [6] | outcome [7] | outcome [8]

CC(C)NCc1cccc(-c2cccc(-c3nc4ccc(F)cc4[nH]3)c2)c1
active: growth inhibition [1] 85% | growth inhibition [4] 101%
inactive: inhibition [2] 20% | inhibition [3] 2% | outcome [5] | outcome [6] | outcome [7] | outcome [8]

COc1ccc2ncc(C#N)c(CCN3CCC(NCc4ccc5c(c4)NC(=O)CO5)CC3)c2c1
active: growth inhibition [4] 99%
inactive: growth inhibition [1] 43% | inhibition [2] 25% | inhibition [3] -3% | outcome [5] | outcome [6] | outcome [7] | outcome [8]

CC(C)(C)COC(=O)c1ccc(NC(=O)N[C@@H](Cc2ccc(O)cc2)C(=O)NC2CCN(Cc3ccc(O)cc3)C2)cc1 (stereo not given in full)
active: growth inhibition [4] 94%
inactive: growth inhibition [1] 21% | inhibition [2] 3% | inhibition [3] -1% | outcome [5] | outcome [6] | outcome [7] | outcome [8]

CC[C@]1(C)C[C@@H](NC(=O)NC(=O)c2ccc(OC)cc2)[C@]2(C)[C@H](C)CC[C@]3(CCC(=O)[C@H]32)[C@@H](C)[C@@H]1OC(=O)NC(=O)c1ccc(OC)cc1
active: growth inhibition [1] 98% | growth inhibition [4] 100%
inactive: inhibition [2] 10% | inhibition [3] -5% | outcome [5] | outcome [6] | outcome [7] | outcome [8]

Cn1cnnc1Sc1ccc(CN2CCOc3ccc(C4=CCCCC4)cc3C2)o1
inactive: inhibition [2] 1% | inhibition [3] 3% | outcome [5] | outcome [6] | outcome [7] | outcome [8]
active: growth inhibition [1] 97% | growth inhibition [4] 98%

CCOc1cccc(C(=O)Nc2cccc(CN3CCCN(Cc4ccc(O)cc4)CC3)c2)c1
inactive: growth inhibition [1] 31% | inhibition [2] 23% | inhibition [3] 1% | outcome [5] | outcome [6] | outcome [7] | outcome [8]
active: growth inhibition [4] 91%

Cc1cc(-c2ccc3c(c2)CCN(CCC2CCC(NC(=O)/C=C/c4cccc(F)c4)CC2)CC3)on1 (stereo not given)
inactive: growth inhibition [1] 19% | inhibition [2] 23% | inhibition [3] -10% | outcome [5] | outcome [6] | outcome [7] | outcome [8]
active: growth inhibition [4] 95%

CC(C)(C)c1ccc(CN2CCC(NC(=O)c3cc(-c4cccc(C(F)(F)F)c4)cs3)C2)cc1 (stereo not given)
active: growth inhibition [1] 85% | growth inhibition [4] 98%
inactive: inhibition [2] 24% | inhibition [3] -1% | outcome [5] | outcome [6] | outcome [7] | outcome [8]

COc1ccc(N2CCN(CCCC/C=C/c3ccc(NC(=O)c4cc(Cl)cc(Cl)c4)cc3)CC2)c(OC)c1
active: growth inhibition [4] 99%
inactive: growth inhibition [1] 39% | inhibition [2] 20% | inhibition [3] 5% | outcome [5] | outcome [6] | outcome [7] | outcome [8]

Fc1ccc(CNc2ccc3ncc(-c4cccnc4)n3n2)cc1
active: growth inhibition [4] 87%
inactive: growth inhibition [1] 7% | inhibition [2] 7% | inhibition [3] -2% | outcome [5] | outcome [6] | outcome [7] | outcome [8]

CC=CCON1C(N)=NC(N)=NC1(C)C
inactive: growth inhibition [1] 1% | inhibition [3] 5% | outcome [5] | outcome [6] | outcome [7] | outcome [8]
active: inhibition [2] 57% | growth inhibition [4] 94%
